Hits are enriched below; roughly 4.8% of the tested compounds scored in any of these assays.
DAX1 inh-1 = inhibits human nuclear receptor DAX1; HEK293 Gal4-DAX1 luciferase reporter, luminescence; inhibition, % at 6.75 µM; 0.99% of 340,000 active; AID 504766;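 active = inhibition above the mean over all tested compounds plus 3 SD, cut at about 4.2% in these data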;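 also: 0% = DAX1-transfected cells with DMSO and 100% = empty-vector control cells with DMSO; inhibition shows as a rise in luminescence from relieved DAX1 repression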
hcDAF-12 act = activates DAF-12 receptor from parasite H. contortus. activation, % at 6.8 µM. 1.4% of 370,000 active. HEK293 hcDAF-12 lit1-tk-luc reporter, luminescence; 0% DMSO, 100% Δ7-dafachronic acid;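 active = activation above the mean of all tested compounds plus 3 SD, cut at about 5.5% in these data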;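 also: 100% = response to 3 µM Δ7-dafachronic acid high control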
ssDAF-12 act = activators of S. stercoralis DAF-12 nuclear receptor | 1% of 370,000 active | activation, % at 6.8 µM | AID 652126 | HEK293 ssDAF-12/GRIP1 lit1-tk-luc reporter, luminescence; % of 3 µM dafachronic acid response;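 active = activation above the mean over all tested compounds plus 3 SD, cut at about 0.9% in these data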;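 also: 0% = DMSO-only wells and 100% = 3 µM delta7-dafachronic acid wells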
DAX1 inh-2 = blocks DAX1 repression of SF-1 activated StAR promoter. AID 652010. 1.1% of 370,000 active. HEK293T StAR-luciferase reporter, SF-1/DAX-1 repression relief. inhibition, % at 6.8 µM;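 active = inhibition above the mean over all tested compounds plus 3 SD, cut at about 3.6% in these data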;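 also: 0% = DAX-1 cells with DMSO and 100% = cells lacking DAX-1 with DMSO; higher inhibition means more luminescence from relief of DAX-1 repression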
hgDAF-12 ag = hgDAF-12 agonism, primary luciferase screen. activation, % at 6.8 µM. 1.8% of 370,000 active. HEK293 GAL4-hgDAF12 UAS-luciferase reporter, agonist luminescence; normalized to butyrate control;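 active = activation above a cutoff set at the mean of all screened compounds plus 3 SD, cut at about 10% in these data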;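 also: 0% = DMSO wells and 100% = sodium butyrate wells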
SMARCA2 act = increases SMARCA2 function in MMTV reporter cells; MG213 cells, MMTV-luciferase reporter, dexamethasone, overnight; activation, % at 9.1 µM; 1% of 370,000 active; in the data active = activation above about 7.8%;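 also: 0% = vehicle wells and 100% = reference activator wells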
DAX1 inh confirm = confirmation of human DAX1 (NR0B1) inhibitors; shares compounds with DAX1 inh-2; HEK293T StAR-promoter luciferase reporter, SF-1/DAX-1 repression; inhibition, % at 6.8 µM; 87% of 2,400 active;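 active = inhibition above the average of every tested compound plus 3 SD, cut at about 3.8% in these data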;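 also: 0% = DAX-1 cells with DMSO and 100% = no DAX-1 control cells with DMSO; active compounds raise luminescence by relieving repression of the StAR reporter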
Target sequence (P51843 whole entry, looked up): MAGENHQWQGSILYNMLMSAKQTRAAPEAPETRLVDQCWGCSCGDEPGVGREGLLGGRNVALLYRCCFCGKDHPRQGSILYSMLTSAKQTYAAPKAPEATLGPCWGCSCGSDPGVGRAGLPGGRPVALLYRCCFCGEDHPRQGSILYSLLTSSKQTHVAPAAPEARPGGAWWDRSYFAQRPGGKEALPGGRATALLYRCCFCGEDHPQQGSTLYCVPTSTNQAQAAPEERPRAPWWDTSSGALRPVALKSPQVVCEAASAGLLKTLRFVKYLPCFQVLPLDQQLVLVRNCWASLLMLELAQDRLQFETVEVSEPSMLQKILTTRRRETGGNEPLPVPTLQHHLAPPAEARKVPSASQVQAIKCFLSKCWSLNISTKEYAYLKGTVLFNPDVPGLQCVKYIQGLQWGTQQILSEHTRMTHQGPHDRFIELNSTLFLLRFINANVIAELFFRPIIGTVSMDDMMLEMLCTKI
SF1 AF2mut Luc = counter-screen for DAX1 inhibitors: nonselective inhibitors with SF-1 AF2 mutant. AID 652136. inhibition, % at 6.8 µM. HEK293 StAR-luciferase, luminescence. shares compounds with DAX1 inh-2. 78% of 2,400 active;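 active = inhibition above the mean of all tested compounds plus 3 SD, cut at about 3% in these data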;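 also: 0% = DAX-1 transfected cells with DMSO and 100% = cells without DAX-1 with DMSO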
SMARCA2 act conf = confirmation of SMARCA2 (BRM) function activators | AID 652260 | activation, % at 9.1 µM | MG213 cells, MMTV-luciferase with dexamethasone, luminescence, overnight; MG213 cells expressing E1A, Rb sequestered; DMSO wells 0%, reference activator 100% | shares compounds with SMARCA2 act | 30% of 3,500 active;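 active = activation above its plate's cutoff, the mean activation of tested wells plus 3 SD, cut at about 7.9% in these data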
VP16 Luc act = counter-screen for SMARCA2 activators: GAL4-VP16 luciferase reporter activation; shares compounds with SMARCA2 act; HEK293 GAL4-VP16 pG5luc reporter, luciferase luminescence; scaled: DMSO wells 0%, SAHA wells 100%; activation, % at 9.1 µM; 41% of 3,500 active; AID 686939;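 active = activation above the solvent-only control well mean plus 3 SD, averaged across control plates, cut at about 5.2% in these data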
LXRb hcDAF ctr = counter-screen for hcDAF-12 agonists: agonists of human LXR-beta. shares compounds with hcDAF-12 act. HEK293 Gal4-LXR tk-luc reporter, luminescence, 24 h; normalized: DMSO 0%, positive control 100%. activation, % at 6.8 µM. 3,400 tested, under 10 active;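 active = mean percent activation of the reporter above a cutoff set as the average over tested compounds plus their standard deviation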
hcDAF12 ag = confirmation of H. contortus DAF-12 agonists; shares compounds with hcDAF-12 act; HEK293 hcDAF-12 lit1-tk-luc reporter, luminescence; % of Δ7-dafachronic acid response; activation, % at 6.8 µM; 61% of 3,400 active; AID 743032;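 active = mean activation across triplicate tests above the threshold derived from the earlier primary screen, cut at about 5.5% in these data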;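 also: 0% = DMSO only wells and 100% = 3 µM Δ7-dafachronic acid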
hgDAF12 ag = confirmation of H. glycines DAF-12 agonists; shares compounds with hgDAF-12 ag; HEK293 GAL4-hgDAF12 luciferase reporter, agonist mode; percent of butyrate response; activation, % at 6.8 µM; 80% of 3,300 active; AID 743050;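 active = mean activation over triplicate wells above the hit cutoff derived from the earlier primary screen, cut at about 11% in these data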;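 also: 0% = DMSO low control and 100% = 2 mM sodium butyrate high control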
LXRb DAF12 ctr = activates human LXR-beta, counter-screen for DAF-12 agonists | activation, % at 6.8 µM | shares compounds with hgDAF-12 ag | 3,300 tested, under 10 active | AID 743051 | HEK293 Gal4-LXR luciferase reporter, 24 h;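 active = mean activation of the triplicate above a set limit carried over from the primary screen, none filed active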
* marks the source's active call; other numbers are inactive results; / = not tested or not shown.

SMILES	DAX1 inh-1	hcDAF-12 act	ssDAF-12 act	DAX1 inh-2	hgDAF-12 ag	SMARCA2 act	DAX1 inh confirm	SF1 AF2mut Luc	LXRb hcDAF ctr	hcDAF12 ag	hgDAF12 ag	LXRb DAF12 ctr	others
Clc1ccc(OCCSc2ncccn2)c(Br)c1	4.4*	6.4*	1.8*	5.5*	21*	5	16*	8.1*	/	/	22*	1
Cn1cc(S(=O)(=O)N2CCCC(C(=O)O)C2)cn1 (centres undefined)	0	0	-1	0	-1	3	/	/	/	/	/	/
Cc1cc(C)n2c(NC3CCCC3)c(-c3cc4ccccc4o3)nc2n1	/	4	1.2*	5.3*	17*	8.6*	4.2*	2	/	/	8	0	SMARCA2 act conf=8.0*;VP16 Luc act=6.7*
Cc1ccc(-c2nnc(N)o2)cc1	0	1	-1	2	2	0	/	/	/	/	/	/
COCCOCCn1c(/C=C/c2ccccc2)nc2ccccc21	4	3	0	6.2*	13*	1	14*	6.8*	/	/	15*	1
Cc1ccsc1C(=O)NN=C1CCCCCC1	1	9.2*	1.8*	15*	15*	4	4.7*	3.4*	0	1	13*	1
O=C(CCS(=O)(=O)c1ccccc1)Nc1ccc(-c2nc3ccccc3s2)cc1	-2	9.2*	1.2*	6.1*	18*	1	13*	8.9*	2	5.7*	15*	1
C/C(=N\NC(=O)c1ccccn1)c1ccc(C(=O)O)s1	/	4	1	5.2*	22*	6	3	3	/	/	11*	0
CCc1ccc(-c2ccc(SCC(=O)Nc3nnc(C)s3)nn2)cc1	0	7.6*	0	6.0*	21*	1	10*	7.8*	1	6.0*	16*	1
O=C(Nc1ccc(N2CCCCCC2)cc1)c1ccc[nH]1	1	7.3*	1	13*	15*	7	9.4*	5.8*	2	10.0*	17*	1
Cc1cc(C(=O)CSc2nncs2)c(C)n1Cc1ccco1	-2	5	0	4.8*	16*	5	9.8*	5.3*	/	/	13*	1
COc1ccc(-c2csc(NC(=S)NC(=O)c3ccco3)n2)cc1	1	0	-1	0	0	1	/	/	/	/	/	/
CCCSc1nnc(CSc2nc(C)cc(C)n2)n1C	0	-2	-2	0	-3	4	/	/	/	/	/	/
FC(F)(F)c1cc(-c2ccccn2)nc2cc(-c3ccccc3)nn12	0	-1	-1	0	-1	0	/	/	/	/	/	/
O=C(Nc1nc(-c2ccc3c(c2)OCCO3)cs1)c1ccco1	1	10.0*	1	12*	14*	4	11*	7.0*	1	4	17*	1
Cc1cc(O)ccc1Nc1nc(-c2cccs2)cs1	0	5	1.0*	5.5*	17*	3	9.3*	4.7*	/	/	21*	1
Cc1cc(-c2sccc2Br)nc(-n2cccc2)n1	0	5	0	0	3	-2	/	/	/	/	/	/
CC(C)CCn1nnnc1CN1CCN(c2ccccc2)CC1	-1	-1	-1	0	0	-3	/	/	/	/	/	/
Nc1ccccc1C(=O)NNC1=C(C(=O)C(F)(F)F)CCC1	15*	9.2*	0	7.2*	17*	5	13*	6.5*	0	1	18*	0
Cc1ccc(NC(=O)N2CCCC2C(=O)NCC2CCCCC2)cc1 (centres undefined)	1	3	-1	0	1	-1	/	/	/	/	/	/
Cc1ccc(N/C=C(\C2OC(=O)c3ccccc32)[N+](=O)[O-])c(C)c1 (centres undefined)	/	-1	-1	0	-2	7	/	/	/	/	/	/
COc1ccc(C(=O)C2CC2)cc1	2	1	-1	0	5	-4	/	/	/	/	/	/
O=C(CN1CCN(S(=O)(=O)c2ccccc2)CC1)Nc1ccc(Cl)c(Cl)c1	-2	-2	-2	-1	-5	-4	/	/	/	/	/	/
CN(c1ccc(O)cc1)c1nc(-c2cccs2)cs1	1	5	1	7.7*	19*	2	8.7*	3.6*	/	/	14*	1
O=C(Nc1ccc2c(c1)OCCO2)c1ccc2ccccc2n1	3	21*	2.7*	10.0*	20*	7	13*	8.2*	2	16*	22*	1
O=C(COC(=O)c1ccccc1Br)NCC1CCCO1 (centres undefined)	1	-1	-1	0	2	2	/	/	/	/	/	/
O=C(CCS(=O)(=O)c1ccccc1)Nc1cccc(-c2nc3ccccc3s2)c1	0	3	-2	2	5	-1	/	/	/	/	/	/
CCn1c(C)cc(C(=O)CSc2nnnn2C2CCCC2)c1C	3	3	0	9.6*	13*	4	13*	7.4*	/	/	17*	1

Screens as filed in PubChem.
